In paper PMC5540273 (PLoS ONE, 2017):

Experiments:
Settings in all cases: concentration: 1 μM,replicates: in singlicate; n = 1
[1] = test system: EPHA7
[2] = test system: EPHA8
[3] = test system: EPHB1
[4] = test system: EPHB2
[5] = test system: EPHB3
[6] = test system: EPHB4
[7] = test system: EPHB6
[8] = test system: ERBB2
[9] = test system: ERBB3
[10] = test system: ERBB4
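Further: KINOMEscan kinase panel screen.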

SMILES | %Inh [1] [%] | %Inh [2] [%] | %Inh [3] [%] | %Inh [4] [%] | %Inh [5] [%] | %Inh [6] [%] | %Inh [7] [%] | %Inh [8] [%] | %Inh [9] [%] | %Inh [10] [%]
N#Cc1cccc(C(=O)NC2CCN(c3ccnc(Nc4ccc(F)cc4)n3)C2)c1 (stereo not drawn) [GSK1379708] | 0 | 0 | 9 | 0 | 13 | 5 | 0 | 9 | 0 | 10
CCn1c(-c2nonc2N)nc2cncc(CNC3CCNCC3)c21.Cl [SB-747651] | 9 | 0 | 12 | 0 | 8 | 0 | 0 | 21 | 8 | 0
Cn1ccc2ncnc(Oc3ccc(NC(=O)Nc4cncc(C(F)(F)F)c4)c(Cl)c3)c21 | 74 | 95.4 | 45 | 82 | 37 | 35 | 66 | 24 | 0 | 2
COc1cccc(C2=C(Nc3cccc(Cl)c3)C(=O)NC2=O)c1 [SB-341556] | 7 | 20 | 0 | 0 | 17 | 4 | 29 | 0 | 0 | 0
CN1CCN(CCCNc2nccc(-c3c(-c4ccc(F)cc4)nn4cc(C(N)=O)ccc34)n2)CC1 [GW622475] | 8 | 26 | 35 | 26 | 0 | 20 | 44 | 24 | 0 | 63
OCCn1cc(-c2cnc3nnn(Cc4ccc5ncccc5c4)c3n2)cn1 | 0 | 0 | 0 | 0 | 0 | 0 | 17 | 5 | 0 | 0
O=c1[nH]cc(-c2ccc(O)cc2)c2sc(-c3ccncc3)cc12 [GSK1033723] | 0 | 2 | 0 | 26 | 15 | 13 | 0 | 28 | 0 | 2
c1ccc(Oc2ccc(Nc3ccnc4ccc(-c5ccccn5)cc34)cc2)cc1 [GW407034] | 0 | 14 | 0 | 5 | 1 | 13 | 49 | 90.3 | 89 | 88
FC(F)(F)c1cc(Br)cc(Nc2nccc(-c3cnn4ncccc34)n2)c1 [GW810578] | 0 | 0 | 0 | 9 | 17 | 0 | 48 | 0 | 1 | 0
C[C@@H]1CNc2c(sc3ccc4nc(-c5ccncc5)ccc4c23)C(=O)N1 | 0 | 0 | 0 | 0 | 20 | 17 | 18 | 14 | 10 | 0
COc1ccc(Nc2nccc(N3CCC(NC(=O)c4cccc(C#N)c4)C3)n2)cc1 (stereo not drawn) [GSK1379730] | 3 | 18 | 0 | 0 | 3 | 0 | 0 | 0 | 0 | 0
O=C(Nc1cccc(C(F)(F)F)c1)c1cccc(Oc2ccc3nccn3n2)c1 | 5 | 27 | 20 | 9 | 12 | 23 | 12 | 0 | 40 | 0
Cl.c1ccc(Oc2ccc(Nc3ccnc4cc(-c5ccc(CN6CCNCC6)o5)ccc34)cc2)nc1 [GW567142] | 0 | 10 | 0 | 0 | 0 | 4 | 96.2 | 92 | 97 | 42
Cn1ccc2ncnc(Oc3ccc(NC(=O)Nc4cnn(C(C)(C)C)c4)c(Cl)c3)c21 | 27 | 41 | 15 | 50 | 29 | 15 | 48 | 31 | 9 | 12
CN(c1cccc(CNc2nc(Nc3ccc4c(c3)CC(=O)N4)ncc2C(F)(F)F)c1)S(C)(=O)=O | 33 | 0 | 20 | 14 | 1 | 5 | 56 | 26 | 0 | 6
CC(=O)Nc1ccc(-c2cc3ncnc(SCC(=O)O)c3s2)cc1 | 0 | 0 | 0 | 10 | 22 | 23 | 84 | 6 | 8 | 3
C[C@@H]1CCN(C(=O)N2CCCC2)C[C@@H]1N(C)c1ncnc2[nH]ccc12 | 0 | 0 | 0 | 5 | 26 | 0 | 34 | 10 | 0 | 7
CC(=O)Nc1nc2cnc(Nc3cc(NC(=O)c4cccc(CC(C)(C)C#N)c4)ccc3C)nc2s1 | 4 | 72 | 11 | 55 | 13 | 37 | 61 | 42 | 9 | 0
O=C(Nc1n[nH]c2cc(-c3ccco3)ccc12)C1CC1 [SB-737447] | 0 | 0 | 0 | 0 | 6 | 0 | 34 | 0 | 0 | 0
Cc1ccc(Nc2ccnc(Nc3ccc4c(c3)CS(=O)(=O)C4)n2)cc1O.Cl [GW579362] | 44 | 85 | 78 | 25 | 0 | 16 | 91.7 | 17 | 34 | 69
Nc1nccc(-c2ccc3c(N)n[nH]c3c2)n1 [GSK1034945] | 6 | 13 | 30 | 19 | 16 | 6 | 2 | 6 | 0 | 25
O=C(Nc1cccc(Oc2ccc3nccn3n2)c1)Nc1cccc(C(F)(F)F)c1 | 0 | 92.6 | 3 | 39 | 11 | 16 | 40 | 22 | 45 | 0
CCNCC(Cc1ccccc1)NC(=O)c1cc(Br)c(-c2ccnc3[nH]ccc23)s1.Cl.Cl (stereo not drawn) [GSK1383280] | 9 | 26 | 7 | 0 | 17 | 0 | 0 | 3 | 0 | 22
COC(=O)Nc1nc2cc(Oc3ccc(NC(=O)Nc4cc(C(F)(F)F)ccc4Cl)cc3)ccc2[nH]1.Cl [GW697465] | 84 | 99.7 | 62 | 60 | 10 | 51 | 83 | 45 | 25 | 37
Cc1ccc(CC(=O)N2CCc3cc(-c4cn(C)c5ncnc(N)c45)ccc32)cc1 [GSK2634758] | 4 | 13 | 7 | 0 | 0 | 10 | 53 | 0 | 10 | 18
CSc1nccc(-c2c(-c3ccc(F)cc3)ncn2CCCN2CCOCC2)n1.Cl [SB-217146] | 0 | 0 | 11 | 0 | 0 | 0 | 0 | 7 | 0 | 0
CS(=O)(=O)c1cccc(CNc2nc(Nc3ccc4c(c3)[C@@H]3C[C@@H]4CNC3=O)ncc2C(F)(F)F)c1 | 63 | 0 | 40 | 19 | 5 | 16 | 72 | 15 | 0 | 20
COc1cccc(CNC(=O)NC2CCN(c3ccnc(Nc4cc(OC)c(OC)c(OC)c4)n3)C2)c1 (stereo not drawn) [GSK1379765] | 6 | 13 | 13 | 0 | 20 | 8 | 92.6 | 17 | 28 | 38
COc1cc2nccc(Nc3ccc(Oc4ccccc4)cc3)c2cc1OC.Cl [GI261656] | 0 | 0 | 9 | 0 | 0 | 3 | 90.9 | 80 | 99.6 | 85
COc1cc2c(Nc3ccc(NC(=O)c4ccccc4)cc3)ncnc2cc1OCCCN1CCOCC1 [GSK301329] | 6 | 12 | 20 | 0 | 5 | 2 | 79 | 72 | 0 | 85
